ALDH1A1 inh: inhibitors of human aldehyde dehydrogenase 1A1; AID 1030; Potency, µM (titrated, usually from 75.3 µM), for the others: top-dose activity, negative = inhibition, usual class: inhibitors; actives 7.3% (n = 220,000); Purified ALDH1A1, NADH fluorescence, propionaldehyde substrate; P00352; active = well fitted inhibition curve with a large enough effect, not every such curve was filed as active; inconclusive = small, poorly fitted or top-dose-only effect, or another doubt; inactive = no such curve, though single readings can be large or run the other way;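 note: plate controls were no enzyme wells and a reference inhibitor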
Target sequence (P00352 whole entry, looked up): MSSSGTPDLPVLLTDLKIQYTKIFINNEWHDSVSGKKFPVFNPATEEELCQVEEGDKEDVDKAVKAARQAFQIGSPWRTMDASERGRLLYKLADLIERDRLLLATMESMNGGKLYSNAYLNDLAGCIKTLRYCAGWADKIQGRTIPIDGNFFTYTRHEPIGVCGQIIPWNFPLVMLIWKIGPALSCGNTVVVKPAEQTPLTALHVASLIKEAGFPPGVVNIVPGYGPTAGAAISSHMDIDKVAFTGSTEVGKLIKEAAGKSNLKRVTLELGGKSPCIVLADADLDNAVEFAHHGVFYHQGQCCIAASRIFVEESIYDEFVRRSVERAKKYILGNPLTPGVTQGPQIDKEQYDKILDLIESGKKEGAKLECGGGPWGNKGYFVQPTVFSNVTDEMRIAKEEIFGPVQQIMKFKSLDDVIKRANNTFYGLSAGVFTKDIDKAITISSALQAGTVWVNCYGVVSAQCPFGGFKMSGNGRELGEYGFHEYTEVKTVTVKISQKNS
HPGD inh: HPGD (human) dehydrogenase inhibition | purified HPGD, NADH fluorescence kinetic, PGE2 substrate | actives 4.3% (n = 150,000) | P15428 | Potency, µM, inactives show at the top dose activity change, negative = inhibition, actives largely listed as inhibitors; active = well fitted inhibition curve with a large enough effect, not every such curve was filed as active; inconclusive = small, poorly fitted or top-dose-only effect, or another doubt; inactive = no such curve, though single readings can be large or run the other way; note: % is set by controls: 0 for no effect and ±100 for the full control effect
Target sequence (P15428 whole entry, looked up): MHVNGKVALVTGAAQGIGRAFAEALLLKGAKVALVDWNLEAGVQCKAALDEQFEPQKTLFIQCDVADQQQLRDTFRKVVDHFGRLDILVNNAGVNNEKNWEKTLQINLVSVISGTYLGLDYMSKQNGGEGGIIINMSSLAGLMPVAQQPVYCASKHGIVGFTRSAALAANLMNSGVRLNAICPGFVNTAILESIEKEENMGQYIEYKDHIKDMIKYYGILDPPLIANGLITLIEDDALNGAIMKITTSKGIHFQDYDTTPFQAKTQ
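NADH formation kinetics: reaction with 30 uM PGE2 and 1 mM NAD+ (final), 20 nM enzyme, Tris-HCl pH 8 with Tween 20, after 15 min compound preincubation at room temperature. Fluorescence change, last versus first of five reads.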
KinaseGlo FLuc: counter-screen: inhibitors of Kinase-Glo firefly luciferase; Q27757; Kinase-Glo luciferase, ATP luminescence, 8 min; Potency, µM (doses to about 38.3 µM), for inactives: at the highest dose activity change, negative = inhibition, most hits filed as inhibitors; actives 0.28% (n = 200,000); note: % is set by controls: 0 for no effect and ±100 for the full control effect; nearly all actives have a fitted effect of over 60% in size
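Light output from Kinase-Glo luciferase with luciferin and 10 uM ATP in 50 mM imidazole pH 7.2, KCl, MgCl2, Tween 20, BSA; compound pin-delivered, 8-min ambient incubation, then luminescence read.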
HTT cytoprotect: cytoprotection in Huntington HTT-Q103 PC12 cell model. PC12 HTT-Q103 induced, cytoprotection, ATP luminescence, 40 h. Potency, µM (highest dose often 56.4 µM), without a hit: cytoprotection (ATP increase), most hits filed as activators. actives 0.14% (n = 230,000); note: % of control where 0% means no effect; nearly all actives have a fitted effect of over 45% in size
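Compounds were screened for protection of PC12 cells against cell death after tebufenozide induction (100 nM final) of mutant Huntingtin exon 1 (Q103) fused to GFP.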
HTT aggregate: reduces HttQ103-GFP aggregates in PC12 cells | PC12 HttQ103-GFP aggregates, Acumen cytometry, 40 h | Potency, µM (top dose mostly 46.1 µM), without a hit: at the highest dose activity change, negative = inhibition, most hits filed as inhibitors | actives 1.1% (n = 220,000) | AID 1688; note: % is set by controls: 0 for no effect and ±100 for the full control effect; nearly all actives have a fitted effect of over 60% in size
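Quantitative HTS on tebufenozide-induced (100 nM) PC12 cells stably expressing polyQ103 Huntingtin exon 1–GFP. Reduction of bright GFP aggregates, detected by laser scanning cytometry after lysis, identified actives across the titration.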
Lamin A splicing: changes lamin A minigene splicing in HeLa cells; HeLa LMNA splicing GFP/RFP minigene ratio, 48 h; actives 0.01% (n = 200,000); Potency, µM (doses to about 46.1 µM), inactives show at the highest dose ratio change, negative = inhibition, actives largely listed as inhibitors; active = well fitted inhibition curve with a large enough effect in the signal ratio, with a control signal flat, not every such curve was filed as active; inconclusive = small, poorly fitted or top-dose-only effect, or effect the other way, or a change in a side signal; the % refers to the signal ratio; note: % is set by controls: 0 for no effect and ±100 for the full control effect
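Read-out is the ratio of GFP to DsRed2 object intensity, acquired by 488 nm laser-scanning cytometry on HeLa lamin A-EGFP minigene reporter cells. Compound incubation 48 hrs at 37 °C in Opti-MEM with 2% FBS; DMSO 0.5% final.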
The depositor's hits bear a star; ? = inconclusive; · = no result given; [ ] = dose if it differs, or a comment. Sampled rows, rich in hits. Any-hit rate of the full collection: about 9%. Unless noted, calls come from the whole dose curve; as a rule, active = well fitted curve in the direction sought with a large enough effect; inconclusive = small, poorly fitted or top-dose-only effect, or another doubt; inactive = no such curve, though single readings can be large; an effect the other way counts as inactive or inconclusive. Potency is the fitted concentration of half-maximal effect.

SMILES	ALDH1A1 inh	HPGD inh	KinaseGlo FLuc	HTT cytoprotect	HTT aggregate	Lamin A splicing
CC(C)N(C(=S)NC1CCCCC1)c1ccccc1	0.0%	·	0.1%	-20.0%	-15.1%	4.0%[46 µM]
CCOCC(O)CNc1ccccc1 (centres undefined)	11.4%	-10.6%	-2.1%	19.2%[10 µM]	-5.2%	-8.3%
C(=N\n1cnnc1)/c1cccc(Oc2ccccc2)c1	6.0%	-1.0%	0.7%	-10.7%	-10.3%	-6.4%
COc1ccc(NC(=O)N2CCN(c3ccc([N+](=O)[O-])cc3)CC2)cc1OC	8.91µM*	·	2.0%	·	-24.4%	·
C[C@H](CO)NC(=O)[C@H](C)[C@H]1C[C@]1(C)[C@H](NC(=O)OCc1ccccc1)c1ccccc1	22.4µM*	-2.0%	4.0%	-41.1%	3.5%	-2.3%
COCCNC(C(=O)Nc1ccc(C)cc1[N+](=O)[O-])c1ccccc1 (centres undefined)	25.1µM*	·	-0.9%	-33.2%	3.2%	·
CC1CCN(C(=O)CN2C(=O)C(=O)c3ccccc32)CC1	0.355µM*	-7.0%	2.7%	-12.7%	9.1%	-7.2%
CN(C)CCCNc1ncnc2scc(-c3ccccc3)c12	17.8µM*	·	-0.3%	-40.0%	-14.4%	·
COc1ccccc1C(=O)NNC(=S)NC(=O)c1sc2ccccc2c1Cl	-11.1%	-10.3%	-4.3%	31.3%[10 µM]	-32.9%	-11.0%
COCc1cc(C)nc(SCC(=O)N2CCC(C)CC2)c1C#N	7.94µM*	-15.8%	-0.6%	-2.8%	-14.7%	0.2%
Cc1cccc(C(=O)Oc2ccccc2/C=N/Nc2ccc([N+](=O)[O-])cc2)c1	-5.1%	-9.7%	-1.8%	22.0%[10 µM]	?	-1.9%
COc1ccc(C(=O)CSc2ccc(-c3ccco3)nn2)cc1	22.4µM*	-16.5%	-1.0%	-3.7%[10 µM]	-7.0%	-8.4%
CC(C)Cn1c(=O)[nH]c2ccccc21	4.9%	-18.2%	-2.3%	2.9%	-1.1%	2.7%
CC12COC3(C(=O)Nc4cccnc4)CC1CCC32C (centres undefined)	5.9%	-4.1%	1.2%	3.5%	5.9%	13.8%
O=C(O)c1[nH]c2ccc(Br)cc2c1CCN1C(=O)c2cccc([N+](=O)[O-])c2C1=O	31.6µM*	·	·	-5.6%[10 µM]	-13.8%[9.22 µM]	·
Cc1nnn(C23CC4CC(CC(C(=O)NN)(C4)C2)C3)n1	1.41µM*	2.3%	-2.1%	·	3.4%	-5.3%
Cc1ccc(CNC(=O)c2cc3c(C)nc4ccccc4c3o2)cc1	-2.8%	-7.7%	2.8%	35.9%[10 µM]	11.2µM*	?
CCOc1ccccc1NC(=O)c1sc(-n2nc(C)c(CCC(C)C)c2C)nc1C	·	·	·	·	·	0.8%[46 µM]
CCOc1ccc(S(=O)(=O)Nc2cc(S(=O)(=O)N(CC)CC)ccc2N2CCCC2)cc1	0.794µM*	-10.9%	-1.6%	3.3%[10 µM]	-9.5%	17.5%
CC(Oc1ccc(C(=O)c2ccccc2)cc1)C(=O)Nc1ccc(S(N)(=O)=O)cc1 (centres undefined)	10µM*	?	-2.2%	16.3%[10 µM]	1.6%	?
O=C(Nc1ccc(O)cc1)c1cc(S(=O)(=O)N2CCCC2)ccc1Cl	4.47µM*	·	·	3.3%	-24.9%	?
O=C1Nc2ccc(Br)cc2C1=Nc1ccc(-c2nnc3n2CCCCC3)cc1	-5.1%	3.98µM*	-2.0%	-15.8%	19.1%	6.9%
COC(=O)c1sccc1-c1ccc(C(=O)Nc2cccc(Cl)c2)o1	?	?	2.6%	-22.5%	-3.5%	-2.9%
CC(=O)N[C@@H](c1ccccc1)[C@]1(C)C[C@H]1[C@@H](C)C(=O)Nc1ccc2ccccc2c1	-4.6%	-4.2%	-3.3%	-204.2%	·	·
O=C(N/N=C\c1ccccn1)C1c2ccccc2Oc2ccccc21	12.0%	·	3.6%	7.2%[10 µM]	-9.6%[9.22 µM]	-27.3%[46 µM]
SMILES	ALDH1A1 inh	HPGD inh	KinaseGlo FLuc	HTT cytoprotect	HTT aggregate	Lamin A splicing
Cc1noc(C)c1COc1cccc(C(=O)NCc2ccccc2Cl)c1	-25.6%	15.8µM*	-4.8%	-5.3%[10 µM]	-4.7%	?
CCc1cccc2c(C(=O)CCl)c[nH]c12	8.91µM*	·	·	-55.9%[10 µM]	?	?
COc1ccc(C2CC(=O)N(CC(=O)NCC3CCCO3)c3ccccc3S2)cc1 (centres undefined)	-5.8%	·	-0.2%	11.0%	-10.6%	·
O=S1(=O)c2ccccc2N=NN1Cc1ccc(Cl)c(Cl)c1	2.51µM*	5.62µM*	-4.8%	-23.7%	20.0%	9.8%
O=C(/C=C/c1cccs1)c1ccc(N2CCOCC2)cc1	-13.7%	·	?	-62.1%	2.0%	·
COc1ccc(Br)c(C(=O)NC(C)(C)CO)c1	4.9%	·	·	-12.7%[10 µM]	1.6%[9.22 µM]	·
COCCOC(=O)C1=C(C)NC2(O)c3ccccc3C(=O)C12O (centres undefined)	11.2µM*	·	1.9%	-16.5%	-17.6%	·
COCCNC(=O)/C(C#N)=C/c1cccc(/C=C(\C#N)C(=O)NCCOC)c1	?	25.1µM*	4.7%	·	12.3%	?
CCCCCCc1cc2cc(-c3nnc(-c4cc(OC)c(OC)c(OC)c4)o3)c(=O)oc2cc1O	-2.8%	-23.0%	-0.8%	-3.7%[10 µM]	2.82µM*	-10.5%
CC1CN(S(=O)(=O)c2ccc(NC(=O)c3cc(-c4ccccc4O)n[nH]3)cc2)CC(C)O1 (centres undefined)	5.0%	14.1µM*	-3.7%	-21.9%	17.0%[9.22 µM]	?
CCN=C1SC(CC(=O)NCCc2ccc(OC)c(OC)c2)C(=O)N1CC (centres undefined)	20µM*	-4.5%	-7.3%	5.5%	13.8%	11.0%
CC(=O)c1c(C)n([O-])c2ccc(C)cc2[n+]1=O	1.0%	-15.5%	-0.2%	10.7%	-21.2%	-1.7%
COc1ccc(NC(=O)C(OC)c2ccccc2)cc1Cl (centres undefined)	12.6µM*	-6.8%	0.6%	8.4%[0.074 µM]	-5.1%	?
CN(CCO)CCOCCOc1cccc2ccccc12	14.1µM*	·	2.6%	-23.8%	-10.9%	7.0%[46 µM]
COc1ccc(Nc2nc(OC)nc(N3CCOCC3)n2)cc1	2.6%	·	-1.2%	13.2%[10 µM]	-12.2%[9.22 µM]	·
COC(=O)Cc1ccc(O)c(N)c1	28.2µM*	·	-1.5%	10.8%[10 µM]	18.2%	-6.5%[46 µM]
CC(=O)NC(CCS(C)(=O)=O)C(=O)Nc1ccc2c(c1)OCO2 (centres undefined)	14.2%	-5.6%	-0.7%	·	1.12µM*	-13.7%
Cc1oc(C)c2c(=O)ccc3c(c12)OC(N)=C(C#N)C3c1ccc(F)cc1 (centres undefined)	14.1µM*	25.1µM*	-4.4%	10.6%	6.3%	?
O=C(O)CCC(NC(=O)C1CCCN1C(=O)OCc1ccccc1)C(=O)O (centres undefined)	3.5%	·	2.8%	-1.2%[10 µM]	1.6%[9.22 µM]	·
COCCn1nnnc1C(c1cc2cc(C)ccc2[nH]c1=O)N1CCCCCC1 (centres undefined)	25.1µM*	-19.2%	1.8%	-8.3%	3.1%	4.1%
COc1ccc(C(N)=S)c(OC)c1	12.6µM*	39.8µM*	-0.9%	·	3.4%	11.2%
O=c1c2c([nH]c3ccc(Br)cc13)CCCC2	-3.1%	-3.8%	-1.2%	-17.5%	-11.1%	3.5%
O=C(N/N=C/c1ccccn1)c1sc2ccccc2c1Cl	11.2µM*	·	·	-30.5%[10 µM]	10.7%[9.22 µM]	·

Bioassay records deposited in PubChem BioAssay by National Center for Advancing Translational Sciences (NCATS).
